{"source": "PubChem BioAssay (EPA / NIEHS)", "note": "Results filed as inconclusive are left out. Some structures have more than one record in an assay (separate samples or runs), and their calls can disagree. The source made the active and inactive calls. Rule for the calls, unless noted: active = hit-call score of the fitted dose curve at least 0.9, where 1 is the maximum; inactive = score below 0.9.", "data": [{"tested_on": "not listed separately", "assay": "IUF_NPC2b_neuronal_migration_120hr: Leibniz Research Institute for Environmental Medicine (IUF) 120-hour Neural Progenitor Cell Migration Assay for Neuron Migration (NPC2b) (AID 2284300)", "conditions": "not given", "outline": "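Read-out is mean distance from sphere edge to each TUBB3-positive neuron at 120 h, expressed relative to radial glia migration distance and to DMSO baseline. Single 0.3 mm human NPC spheres differentiated on laminin under continuous compound exposure.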", "values": [{"smiles": "CN(C)CCOC(C)(c1ccccc1)c1ccccn1", "note": "(stereo not drawn)", "outcome": "inactive"}, {"smiles": "COCCOCCOCCO", "outcome": "inactive"}, {"smiles": "COCCc1ccc(OCC(O)CNC(C)C)cc1", "note": "(stereo not drawn)", "outcome": "inactive"}, {"smiles": "Oc1c(Cl)cc(Cl)c(Cl)c1Cc1c(O)c(Cl)cc(Cl)c1Cl", "AC50": "566 nM (active)"}]}, {"tested_on": "not listed separately", "assay": "IUF_NPC3_neuronal_differentiation_120hr: Leibniz Research Institute for Environmental Medicine (IUF) 120-hour Neuronal Differentiation Assay (NPC3) (AID 2284301)", "conditions": "not given", "outline": "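Human fetal (GW 16-19) neural progenitor spheres (0.3 mm) plated on poly-D-lysine/laminin in N2 differentiation medium, exposed 120 h at 37C with half-medium renewal day 3; 7 concentrations. TUBB3+ cells as % of Hoechst nuclei, CNN-identified; DMSO baseline.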", "values": [{"smiles": "CN(C)CCOC(C)(c1ccccc1)c1ccccn1", "note": "(stereo not drawn)", "outcome": "inactive"}, {"smiles": "COCCOCCOCCO", "outcome": "inactive"}, {"smiles": "COCCc1ccc(OCC(O)CNC(C)C)cc1", "note": "(stereo not drawn)", "outcome": "inactive"}, {"smiles": "Oc1c(Cl)cc(Cl)c(Cl)c1Cc1c(O)c(Cl)cc(Cl)c1Cl", "AC50": "472 nM (active)"}]}, {"tested_on": "not listed separately", "assay": "IUF_NPC4_neurite_length_120hr: Leibniz Research Institute for Environmental Medicine (IUF) 120-hour Neuronal Morphology Assay for Neurite Length (NPC4) (AID 2284302)", "conditions": "not given", "outline": "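Human fetal neural progenitor spheres (0.3 mm) plated on poly-D-lysine/laminin in N2 differentiation medium, exposed from day 0 for 120 h with half-medium refresh at day 3, 37C. Mean neurite length (um) of TUBB3-positive neurons from skeletonized immunostaining images; DMSO ≤0.1%.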", "values": [{"smiles": "CN(C)CCOC(C)(c1ccccc1)c1ccccn1", "note": "(stereo not drawn)", "outcome": "inactive"}, {"smiles": "COCCc1ccc(OCC(O)CNC(C)C)cc1", "note": "(stereo not drawn)", "outcome": "inactive"}, {"smiles": "Oc1c(Cl)cc(Cl)c(Cl)c1Cc1c(O)c(Cl)cc(Cl)c1Cl", "AC50": "168 nM (active)"}]}, {"read-out": "CD69, CD69 (gene 969)", "assay": "BSK_LPS_CD69: BioMAP Diversity Plus: LPS Assay for CD69 Biomarker Activity (AID 2284303)", "conditions": "primary human HUVEC with PBMC", "method": "BSK_LPS is a cell-based, multiplexed-readout assay that uses umbilical vein endothelium and peripheral blood mononuclear cells, a human vascular primary cell co-culture, with measurements taken at 24 hours after chemical dosing in a 96-well plate.BSK_LPS_CD69 is an assay component measured in the BSK_LPS assay. It measures CD69 antibody related to regulation of gene expression using ELISA technology.Data from the assay component BSK_LPS_CD69 was analyzed at the endpoint, BSK_LPS_CD69, in the positive analysis fitting direction relative to DMSO as the negative control and baseline of activity. Using a type of binding reporter, gain or loss-of-signal activity can be used to understand protein changes. To generalize the intended target to other relatable targets, this assay endpoint is annotated to the 'cytokine' intended target family, where the subfamily is 'inflammatory factor'.\nThe levels of cell surface (or secreted, indicated by the prefix \"s\") biomarker endpoints were measured by ELISA. Overt cytotoxicity to cells in confluent adherent cultures (all systems other than the BT system) was assessed by measuring total protein levels using sulforhodamine B (SRB) staining in parallel cultures at the time of biomarker measurements, indicated as SRB endpoints. For proliferation assays for adherent cell types, individual cell types are cultured at sub-confluence and relative cell numbers quantified by SRB staining at time points optimized for each system (48 h: 3C and CASM3C systems; 72 h: BT and HDF3CGF systems; 96 h: SAg system). SRB was performed by staining cells with 0.1% SRB after fixation with 10% TCA and reading wells at 560 nm.Viability and proliferation of PBMC (T cells) was quantified by Alamar Blue reduction for the SAg and BT systems. For PBMC viability (referred to as PBMC Cytotoxicity within the assay endpoint names), cells were plated (75,000/well in a 96-well plate) and then chemical samples added for 1 h before addition of activators, SEB and TSST-1 (20 ng/mL final concentration each). Cells were incubated for 90 h. Then, Alamar Blue (20 uL/well) (Invitrogen, Cat DAL1100) was added for 6 h, and the plates were read with a fluorescence microplate reader at 546/580 nm (excitation/emission). For PBMC proliferation, cells were plated and activated as above but incubated for only 16 h prior to addition of Alamar Blue. Plates were read after 6 h.", "values": [{"smiles": "CCCCCCC(CO)CCCC", "note": "(stereo not drawn)", "outcome": "inactive"}, {"smiles": "CC(CN=Cc1ccccc1O)N=Cc1ccccc1O", "note": "(stereo not drawn)", "outcome": "inactive"}, {"smiles": "C=CC(C)(O)CCC=C(C)C", "note": "(stereo not drawn)", "outcome": "inactive"}, {"smiles": "CCOC(=O)C(C#N)=C(c1ccccc1)c1ccccc1", "AC50": "27900 nM (active)", "outcome": "inactive"}, {"smiles": "O=C(Nc1ccc2c(O)c(N=Nc3ccc(N=Nc4ccc(S(=O)(=O)O)cc4)cc3)c(S(=O)(=O)O)cc2c1)c1ccccc1", "outcome": "inactive"}, {"smiles": "CC1(C)CCC[C@]2(C)[C@H]3CCO[C@]3(C)CC[C@@H]12", "outcome": "inactive"}, {"smiles": "O=CN1CCOCC1", "outcome": "inactive"}]}, {"tested_on": "not listed separately", "assay": "IUF_NPC5_oligodendrocyte_differentiation_120hr: Leibniz Research Institute for Environmental Medicine (IUF) 120-hour Oligodendrocyte Differentiation Assay (NPC5) (AID 2284304; active = hit-call score of the fitted dose curve at least 0.9, where 1 is the maximum;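 note: primary human fetal neural progenitor spheres plated to migrate and differentiate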)", "conditions": "not given", "outline": "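Oligodendrocyte differentiation was scored after 120 h as the O4-positive share of Hoechst-stained nuclei across the neurosphere migration area, using a trained convolutional neural network on high-content fluorescence images. Human fetal neural progenitor spheres were dosed from day 0, normalised to DMSO.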", "values": [{"smiles": "COCCOCCOCCO", "outcome": "inactive"}, {"smiles": "COCCc1ccc(OCC(O)CNC(C)C)cc1", "note": "(stereo not drawn)", "outcome": "inactive"}, {"smiles": "Oc1c(Cl)cc(Cl)c(Cl)c1Cc1c(O)c(Cl)cc(Cl)c1Cl", "AC50": "75.1 nM (active)"}]}, {"tested_on": "not listed separately", "assay": "IUF_NPC4_neurite_area_120hr: Leibniz Research Institute for Environmental Medicine (IUF) 120-hour Neuronal Morphology Assay for Neurite Area (NPC4) (AID 2284305; active = hit-call score of the fitted dose curve at least 0.9, where 1 is the maximum)", "conditions": "not given", "outline": "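Human fetal neural progenitor spheres (0.3 mm) plated on poly-D-lysine/laminin in N2 differentiation medium, exposed 120 h (7 concentrations, DMSO ≤0.1%, half-medium refresh day 3). Fixed, TUBB3 immunostained; mean neurite area per neuron by Omnisphero skeletonization.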", "values": [{"smiles": "COCCOCCOCCO", "outcome": "inactive"}, {"smiles": "COCCc1ccc(OCC(O)CNC(C)C)cc1", "note": "(stereo not drawn)", "outcome": "inactive"}, {"smiles": "Oc1c(Cl)cc(Cl)c(Cl)c1Cc1c(O)c(Cl)cc(Cl)c1Cl", "AC50": "264 nM (active)"}]}, {"tested_on": "not listed separately", "assay": "IUF_NPC2-5_cytotoxicity_72hr: Cytotoxicity Assessment at 72 hours in the Leibniz Research Institute for Environmental Medicine (IUF) Neural Progenitor Cell Migration and Differentiation Assay for Cytotoxicity (NPC2-5) (AID 2284306; active = hit-call score of the fitted dose curve at least 0.9, where 1 is the maximum;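 note: LDH release into supernatant measured by resorufin fluorescence marking membrane damage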)", "conditions": "not given", "outline": "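Human fetal primary neural progenitor spheres (0.3 mm) plated on poly-D-lysine/laminin in N2 differentiation medium, exposed from day 0 at 37C. LDH-dependent resazurin-to-resorufin fluorescence in supernatant at 72 h; 7 concentrations, DMSO at most 0.1%.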", "values": [{"smiles": "CN(C)CCOC(C)(c1ccccc1)c1ccccn1", "note": "(stereo not drawn)", "outcome": "inactive"}, {"smiles": "COCCOCCOCCO", "outcome": "inactive"}, {"smiles": "COCCc1ccc(OCC(O)CNC(C)C)cc1", "note": "(stereo not drawn)", "outcome": "inactive"}, {"smiles": "Oc1c(Cl)cc(Cl)c(Cl)c1Cc1c(O)c(Cl)cc(Cl)c1Cl", "AC50": "702 nM (active)"}]}, {"tested_on": "not listed separately", "assay": "IUF_NPC2-5_cytotoxicity_120hr: Cytotoxicity Assessment at 120 hours in the Leibniz Research Institute for Environmental Medicine (IUF) Neural Progenitor Cell Migration and Differentiation Assay (NPC2-5) (AID 2284307; active = hit-call score of the fitted dose curve at least 0.9, where 1 is the maximum;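 for AC50: LDH released into supernatant as membrane damage marker via resorufin fluorescence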)", "conditions": "not given", "outline": "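Sphere plating starts differentiation and exposure together at day 0. Compound solution is half-replaced on day 3. At 120 h, medium supernatant is taken for an LDH membrane-integrity read based on resazurin reduction to resorufin fluorescence.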", "values": [{"smiles": "CN(C)CCOC(C)(c1ccccc1)c1ccccn1", "note": "(stereo not drawn)", "outcome": "inactive"}, {"smiles": "COCCOCCOCCO", "outcome": "inactive"}, {"smiles": "COCCc1ccc(OCC(O)CNC(C)C)cc1", "note": "(stereo not drawn)", "outcome": "inactive"}, {"smiles": "Oc1c(Cl)cc(Cl)c(Cl)c1Cc1c(O)c(Cl)cc(Cl)c1Cl", "AC50": "295 nM (active)"}]}]}
